Rows were chosen to be rich in hits. Some 2.7% of all compounds tested hit in one or more screens of this group.
F508del corr = F508del CFTR correction, initial screen, CFBE line, single point; CFBE cells, YFP halide quenching; stimulated with forskolin plus potentiator P3; % fluorescence drop versus neutral controls; 350,000 compounds, 0.36% hits; activity (quench increase), % at 7.58 µM; AID 720511, 2013;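 active = mean added fluorescence quench of at least 8% versus neutral control, with both replicates also reaching 8%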;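 note: cells transiently co-express mutant CFTR-F508del with the halide-sensitive YFP; corrector assay measuring rescue of mutant channel to the surface after 24 h compound exposure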
SKN-1 inh = suppressors of acrylamide-induced Pgst-4::GFP reporter in worms, primary screen, SKN-1 inhibitor project, whole organism, uHTS, GFP/RFP fluorescence ratio, strain VP596; C. elegans VP596 Pgst-4::GFP/RFP ratio, 24 h; inhibition, % at 21.8 µM; 360,000 compounds, 0.49% hits; AID 624304, 2012;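 active = interference check ratio from 0.5 to 1.5 plus GFP to RFP signal ratio inhibition reaching or exceeding a fixed threshold, cut at about 30% in these data, passing the limit was not always enough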
MPTP block = mitochondrial permeability transition pore inhibitors, primary screen, biochemical, isolated mouse mitochondria, absorbance; Ca2+ swelling absorbance, 30 min; 360,000 compounds, 1.4% hits; inhibition, % at 10 µM; AID 602449, 2012;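 active = inhibition of 50% or more, scaled per plate between neutral and stimulator controls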
NRP1-CendR mod = modulators of CendR peptide binding to NRP-1, primary screen, biochemical, fluorescence polarization, uHTS; inhibition, % at 25 µM; FAM-RPARPAR peptide binding to NRP-1; AID 602438, 2012; 360,000 compounds, 0.85% hits;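 active = inhibition or corrected inhibition above about 18%, plus a signal ratio from 0.5 to 1.5, limit read from the data, passing the limit was not always enough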
Target sequence (O14786 whole entry, looked up): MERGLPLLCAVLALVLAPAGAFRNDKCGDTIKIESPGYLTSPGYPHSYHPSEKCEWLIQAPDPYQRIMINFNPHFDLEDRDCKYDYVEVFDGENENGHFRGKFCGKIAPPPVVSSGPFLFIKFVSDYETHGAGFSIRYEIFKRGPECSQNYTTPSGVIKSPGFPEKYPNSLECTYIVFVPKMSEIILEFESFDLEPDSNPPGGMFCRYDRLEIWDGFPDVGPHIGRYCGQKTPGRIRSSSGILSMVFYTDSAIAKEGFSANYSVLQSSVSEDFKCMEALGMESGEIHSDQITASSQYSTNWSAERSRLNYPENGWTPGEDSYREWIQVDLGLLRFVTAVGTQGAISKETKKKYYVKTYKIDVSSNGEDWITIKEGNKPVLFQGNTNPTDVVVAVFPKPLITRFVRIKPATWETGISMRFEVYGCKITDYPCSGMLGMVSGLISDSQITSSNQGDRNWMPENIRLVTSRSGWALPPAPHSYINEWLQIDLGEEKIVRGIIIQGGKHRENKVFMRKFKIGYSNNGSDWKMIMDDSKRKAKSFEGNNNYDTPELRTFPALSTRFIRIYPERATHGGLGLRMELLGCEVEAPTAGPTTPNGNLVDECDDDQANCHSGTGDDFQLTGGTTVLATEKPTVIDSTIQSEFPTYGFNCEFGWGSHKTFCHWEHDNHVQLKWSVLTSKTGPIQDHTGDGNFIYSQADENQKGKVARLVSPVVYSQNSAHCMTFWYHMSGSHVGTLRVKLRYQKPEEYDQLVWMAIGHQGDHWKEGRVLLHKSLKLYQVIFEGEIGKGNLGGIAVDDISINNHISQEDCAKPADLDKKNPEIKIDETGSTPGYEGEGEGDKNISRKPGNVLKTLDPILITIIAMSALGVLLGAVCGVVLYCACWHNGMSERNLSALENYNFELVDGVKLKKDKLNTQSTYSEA
ATG4B inhibitor = ATG4B protease inhibitors, primary screen, biochemical, fluorescence, uHTS | ATG4B cleavage of LC3-PLA2, NBD-HPC fluorescence, 1 h | inhibition, % at 8.33 µM | 340,000 compounds, 0.51% hits | AID 504462, 2011; in the data active = inhibition above about 40%
A number is an active result; – = inactive; · = not tested or not shown.

SMILES	F508del corr	SKN-1 inh	MPTP block	NRP1-CendR mod	ATG4B inhibitor
Cc1ccccc1-c1cnc2c(c1)C(=O)N([C@@H](C)CO)C[C@@H](C)[C@@H](CN(C)C(=O)CC1CC1)O2	–	·	·	·	·
CCCOc1ncnc2c1[nH]c1ccccc12	·	–	–	–	–
CCc1ccc2[nH]c(=O)c(CN(CCCN3CCOCC3)C(=O)Nc3cccc(Cl)c3)cc2c1	·	–	–	–	–
CCC(=O)c1ccc(OCC(O)CN2CCN(S(=O)(=O)N3CCCCC3)CC2)cc1 (stereo not drawn)	·	35	–	–	–
CC(Sc1ccc(S(=O)(=O)N2CCOCC2)cc1[N+](=O)[O-])C(=O)O (stereo not drawn)	·	–	–	–	–
C[C@@H]1CCCCO[C@@H](CN(C)Cc2ccc(Cl)c(Cl)c2)[C@H](C)CN([C@H](C)CO)C(=O)c2cc(NS(=O)(=O)c3ccc(F)cc3)ccc2O1	–	·	·	·	·
O=[N+]([O-])c1ccc(N2CCN(Cc3ccc([N+](=O)[O-])o3)CC2)cc1	–	–	–	–	–
C[C@@H]1CN([C@H](C)CO)S(=O)(=O)c2ccc(/C=C/c3ccccc3)cc2O[C@@H]1CN(C)CC1CC1	–	·	·	·	·
O=C(C[C@@H]1C[C@H]2c3cc(NC(=O)CC4CC4)ccc3O[C@H]2[C@H](CO)O1)NCc1cccc(F)c1	9.0	·	·	·	·
CC(C)NC(=O)N(C)C[C@@H]1Oc2ncc(-c3ccc(F)cc3)cc2C(=O)N([C@H](C)CO)C[C@@H]1C	–	·	·	·	·
COC(=O)c1ccc(S(=O)(=O)N2CCc3ccccc32)cc1	12	–	–	–	–
COc1ccc(S(=O)(=O)Nc2cccc3c2O[C@@H](CN(C)C(=O)NC2CCCCC2)[C@H](C)CN([C@@H](C)CO)C3=O)cc1	–	·	·	·	·
CCSc1nc(N)c(C#N)c(-c2ccccc2Cl)c1C#N	·	–	–	–	–
CN(C(=O)Cn1c(=O)oc2ccccc21)C1CCCCC1	–	–	–	20.0	–
c1ccc(CN2C3=NCCN3c3ccccc32)cc1	·	–	–	–	–
CN(C)CCNCCCNc1c2ccccc2nc2cccc([N+](=O)[O-])c12	–	–	–	31	–
CC(C)Oc1ncnc2c1[nH]c1ccccc12	10	–	–	–	–
CCC(Sc1nc2n[nH]c(C)c2c(=N)n1-c1cccc(Cl)c1)C(=O)NCCOC (stereo not drawn)	·	–	–	28.9	–
CNC[C@H]1Oc2ccc(NC(=O)Nc3ccc(F)cc3)cc2C(=O)N([C@H](C)CO)C[C@@H]1C	–	·	·	·	·
Cc1nc(SCC(=O)N2CCOCC2)c2c(=O)n(C)c(=O)n(CC(C)C)c2n1	–	–	–	24	–
COC(=O)[C@H](CC(C)C)NS(=O)(=O)N(Cc1ccccc1)[C@@H](CC(C)C)C(=O)OC	–	–	–	28	–
COc1ccc(C(=O)Nc2ccc(NC(=O)c3cccc(F)c3)cn2)cc1	13.3	–	–	–	–
C[C@@H]1CN([C@H](C)CO)C(=O)c2cccc(NS(=O)(=O)c3ccc(Cl)cc3)c2O[C@@H]1CN(C)S(=O)(=O)c1cn(C)cn1	–	·	·	·	·
O=C(NC1CCN(Cc2ccccc2)CC1)c1cc(S(=O)(=O)N2CCOCC2)ccc1Cl	15.3	–	–	–	–
Cc1ccc(-n2c(-c3ccco3)nc3c(cnn3-c3ccc(C)cc3)c2=O)cc1	–	–	–	35	–
SMILES	F508del corr	SKN-1 inh	MPTP block	NRP1-CendR mod	ATG4B inhibitor
COC(CNC(=O)[C@H](Cc1ccccc1)N1Cc2ccccc2C1=O)OC	8.5	–	–	–	–
Cc1ccc2ncnc(Nc3cccc([N+](=O)[O-])c3)c2c1	–	38.4	–	–	–
O=c1ccn(Cc2ccccc2)c2ccccc12	–	–	–	30	–
COc1cccc(Nc2nc(NCC3CCCO3)c3ccccc3n2)c1 (stereo not drawn)	·	37	–	–	–
CN1CCCC(OC(=O)c2cccc(Cl)c2)C1 (stereo not drawn)	–	–	–	30	–
CSc1ccccc1NC(=O)CSc1n[nH]c(C)c1[N+](=O)[O-]	–	–	–	27.0	–
CCOC(=O)C1(Cc2ccccc2)NC(c2ccccc2F)C2C(=O)N(CC)C(=O)C21 (stereo not drawn)	·	–	–	19	–
C[C@@H]1CN([C@@H](C)CO)S(=O)(=O)c2ccc(C#CCN(C)C)cc2O[C@H]1CN(C)C(=O)C1CCCCC1	–	·	·	·	·
CCOc1ccc(C2C(C#N)=C(N)SC(N)=C2C#N)cc1OCC	·	–	–	–	–
CCOC(=O)c1cc2c(=Cc3ccc(N(C)C)cc3)c3ccccc3n2[n+]1C	9.9	–	–	–	–
COc1ccc(CNC(C)C(=O)Nc2ccc3ccccc3c2)cc1OC (stereo not drawn)	–	50.8	–	–	–
Cc1cccc(N2C(=O)C(Cl)=C(Nc3c(C)n(C)n(-c4ccccc4)c3=O)C2=O)c1C	–	–	–	26	–
CO[C@H]1CN(C)C(=O)c2ccc(NC(=O)c3ccccc3)cc2OC[C@@H](C)NC[C@H]1C	–	·	·	·	·
CCCCNC(=O)c1c(CSc2ccc(Cl)cc2)noc1C(=O)NCCC	–	–	–	31	–
C[C@@H]1CN([C@@H](C)CO)C(=O)c2cc(NS(=O)(=O)c3cccs3)ccc2O[C@@H]1CN(C)C	–	·	·	·	·
Cc1cccc(OCc2nn[nH]n2)c1C	–	–	–	–	–
CN(C)CCCNc1cc(C(C)(C)C)nc2c(-c3ccc(Cl)cc3)cnn12	–	40.6	–	–	–
O=c1[nH]nc(Cc2ccc([N+](=O)[O-])cc2)c2ccccc12	–	31.9	–	–	–
CC(C)n1c2ccccc2c2cc([N+](=O)[O-])ccc21	·	–	–	–	–
O=C(C[C@H]1CC[C@@H]2[C@H](COC[C@@H](O)CN2S(=O)(=O)c2cccc(F)c2)O1)NC1CCC1	–	·	·	·	·
Clc1ccc2oc(-c3ccccn3)nc2c1	·	39	–	–	–
Cc1noc(C)c1S(=O)(=O)N(C)C[C@@H]1Oc2ccc(NC(=O)Cc3cn(C)c4ccccc34)cc2CC(=O)N([C@@H](C)CO)C[C@H]1C	–	·	·	·	·
N#CC1=C(N)OC2=C(CN(Cc3ccccc3)C/C2=C\c2cccnc2)C1c1cccnc1 (stereo not drawn)	·	–	–	–	–
CO[C@H]1CN(C)C(=O)c2cc(NC(=O)c3ccccc3)ccc2OC[C@@H](C)N(C(=O)CN(C)C)C[C@@H]1C	–	·	·	·	·
O=C1c2oc3ccccc3c(=O)c2C(c2cccnc2)N1CCCN1CCOCC1 (stereo not drawn)	·	–	–	36	–
SMILES	F508del corr	SKN-1 inh	MPTP block	NRP1-CendR mod	ATG4B inhibitor
C#CCOCCOCCOCCNc1nc(N2CCN(C(=O)CCCCCCCCCCNC(=O)Cn3cc(C[C@@H](C)O)nn3)CC2)nc(N2CCN(C(=O)CCCCCCCCCCNC(=O)[C@H](CCCCN)n3cc(C[C@@H](C)CC)nn3)CC2)n1	·	–	–	–	–
O=C(NCCc1ccccn1)c1ccc(S(=O)(=O)N2CCCCCC2)cc1	·	39	–	–	–
COc1cccc(NC(=O)COc2ccccc2C(N)=O)c1	·	–	–	32	–
CC(=O)OCCn1c2nc(=O)[nH]c(=O)c-2nc2cc(C)c(C)cc21	18	–	–	–	–
CCOc1ccccc1CN1CCNC(=O)C1CC(=O)NCCC1=CCCCC1 (stereo not drawn)	–	–	–	45	–
COc1ccc(-c2noc(C(=O)NCc3ccccc3Cl)n2)cc1OC	–	–	–	–	–
